Paper PMC5540273 (PLoS ONE, 2017)

Tested on: CSF1R-autoinhibited
Conditions: concentration: 1 μM, replicates: in singlicate; n = 1
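Further: KINOMEscan kinase panel screen.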

Q: How did the “%Inh” value turn out when `Nc1nccc2scc(-c3ccc4c(c3)CCN4C(=O)Cc3ccccc3)c12` [GSK2576924] was run?
A: 0%

Q: `CCC(=O)c1c(-c2ccccc2)c2cc(Cl)ccc2c(=O)n1Cc1cc(S(C)(=O)=O)n(CC(F)F)n1` was tested. Which “%Inh” value did it give?
A: 0%

Q: `O=c1cc(N2CCOCC2)nc2n(Cc3ccc(F)c(Cl)c3)ccn12` [GSK2297099] was tested. Which “%Inh” value did it give?
A: 0%

Q: With `Fc1cccc(CSc2nnc(-c3ccc4c(c3)CCO4)o2)c1` as the compound, how does the “%Inh” value read?
A: 5%

Q: Which “%Inh” value does the source give for `Cc1cccc(-c2nc(Nc3ccc4c(cnn4C)c3)c3ccccc3n2)n1` [GW876731] here?
A: 0%

Q: Which “%Inh” value does the source give for `COc1cccc(C2=C(Nc3cccc(C(=O)O)c3)C(=O)NC2=O)c1` [SB-390770] here?
A: 0%

Q: With `Nc1ncnc2c1ncn2-c1cccc2ccccc12` [SKF-97184] as the compound, how does the “%Inh” value read?
A: 33%

Q: How did the “%Inh” value turn out when `Nc1ncnc2c1ncn2-c1ccc(Cl)cc1` [AH2635] was run?
A: 0%

Q: `COc1cc2ncn(-c3cc(OCc4ccncc4)c(C(N)=O)s3)c2cc1OC` [GSK336313] was tested. Which “%Inh” value did it give?
A: 0%

Q: `Cl.c1ccc(Cn2cnc3cc(Nc4ncnc5ccccc45)ccc32)cc1` [GW272142] was tested. Which “%Inh” value did it give?
A: 0%

Q: For `C[C@@H]1CC[C@H](C(=O)NC2CCCCC2)CN1c1cc(-c2ccc3c(N)n[nH]c3c2)nc(N)n1` [GSK2291363], which “%Inh” value is on record?
A: 31%

Q: For `Nc1n[nH]c2ncc(-c3ccccc3)cc12` [SB-517081], which “%Inh” value is on record?
A: 0%

Q: Which “%Inh” value does the source give for `CN1C(=O)C(Nc2cc(Cl)c(O)c(Cl)c2)=C(c2ccc(Cl)cc2)C1=O` [SB-404321] here?
A: 0%

Q: With `COc1ccc(-c2cc3c(C)nc(N)nc3n([C@H]3CC[C@H](O)CC3)c2=O)cn1` as the compound, how does the “%Inh” value read?
A: 6%
